Compound activity deposited in PubChem by Broad Institute.
AF4-AF9 inh: inhibitors of AF4 peptide binding to AF9, primary screen, biochemical, AlphaScreen, biotin-AF4 peptide, FLAG-AF9, single point; Protein AF-9 (Homo sapiens), P42568; inhibition, % at 10 µM; 350,000 compounds, 0.47% hits;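 active means every replicate reaching a set inhibition limit, whatever the replicate mean, cut at about 25% in these data; inconclusive means mean inhibition reaches that limit but some replicates miss it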;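 further: 0% = plate neutral control median and 100% = total signal loss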
Target sequence (P42568 whole entry, looked up): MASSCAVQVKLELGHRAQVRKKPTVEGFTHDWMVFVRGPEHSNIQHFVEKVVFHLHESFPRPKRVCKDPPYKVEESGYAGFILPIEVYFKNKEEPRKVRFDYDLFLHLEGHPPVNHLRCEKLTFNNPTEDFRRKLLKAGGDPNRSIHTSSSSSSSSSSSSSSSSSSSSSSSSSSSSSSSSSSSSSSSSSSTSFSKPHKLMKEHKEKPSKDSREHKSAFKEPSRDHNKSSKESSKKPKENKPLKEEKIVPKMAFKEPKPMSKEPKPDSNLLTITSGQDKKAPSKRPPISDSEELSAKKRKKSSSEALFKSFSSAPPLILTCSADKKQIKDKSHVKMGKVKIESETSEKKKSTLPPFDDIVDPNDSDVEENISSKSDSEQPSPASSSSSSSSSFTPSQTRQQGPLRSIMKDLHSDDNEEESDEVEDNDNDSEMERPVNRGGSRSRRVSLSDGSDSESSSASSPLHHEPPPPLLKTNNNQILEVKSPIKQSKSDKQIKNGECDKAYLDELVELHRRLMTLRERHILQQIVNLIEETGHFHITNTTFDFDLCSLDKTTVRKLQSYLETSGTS
Wnt bcat act: Wnt/beta-catenin pathway activators, primary screen, cell-based, plate reader, single point; 300,000 compounds, 1.2% hits; Wnt/beta-catenin reporter cell assay, activator; AID 743398, 2014; activation, % at 9.35 µM; in the data active means activation above about 30%, passing the limit was not always enough; inconclusive means no clear call, values can overlap the other calls;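 further: 0% = neutral control wells and 100% = positive control wells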
Ecoli rRNA inh: reduced GFP signal of wild-type E. coli, primary screen, bacterial rRNA inhibitor project, GFP/RFP fluorescence, OD600, single point. E. coli WT GFP vs humanized-ribosome RFP mutants, 24 h; stronger effect = lower value; DMSO median 0, no signal -100. GFP signal change (wild-type ribosome), % (no concentration beside the values). 350,000 compounds, 1.6% hits;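 active means significant combined selectivity score with lowered wild-type GFP, culture density cut under 30%, mutant RFP and density less affected; inactive means any of these conditions unmet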
esBAF inh: Bmi1 luciferase reporter increase in mESCs, primary screen, esBAF inhibitor project, mouse ES cells, Bmi1 luciferase knock-in, single point; 24 h; 100% = twice the neutral-well signal; reporter increase, % at 12.5 µM; 350,000 compounds, 2% hits; AID 602393, 2012; in the data active means activation above about 40%; inconclusive means no clear call, values can overlap the other calls;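 further: 0% = median of the plate's neutral control wells and 100% = double that signal; a rise in the Bmi1 reporter signal indicates esBAF inhibition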
MITF act: activators of MITF-driven TRPM1 promoter reporter, primary screen, cell-based, SK-MEL-5, luciferase, single point. SK-MEL-5 TRPM1-promoter luciferase, 24 h; % of positive control, neutral wells = 0. activation, % at 12.5 µM. 300,000 compounds, 0.75% hits;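 active means mean activation of at least 80% with every replicate also reaching 80%; inconclusive means mean reaches 80% but some replicate falls short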;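 further: 0% = neutral control wells and 100% = parthenolide positive control wells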
* = called active by the depositor; ? = inconclusive; · = no result given. The list is not random: actives were taken first. Their share in the collection is about 3.7%.

SMILES | AF4-AF9 inh | Wnt bcat act | Ecoli rRNA inh | esBAF inh | MITF act
O=C(Nc1ccc(Cl)cc1)N1CCC(c2ccccc2)C1 (configuration not stated) | 5.7 | 55.8* | -54.7 | · | 115.8*
Nc1ccc2nc(-c3cccs3)[nH]c2c1 | -0.6 | 13.5 | 6.2 | 44.2* | 58.5
O=C(Cc1ccc(Br)cc1)N1CCCCCC1 | · | · | · | 56.8* | ·
COc1ccc(C(=O)Nc2ccc(C)c(S(=O)(=O)N3CCOCC3)c2)cc1S(=O)(=O)N1CCCC1 | -0.6 | -0.6 | -45.1 | 3.5 | 6.9
C[C@@H]1CN([C@H](C)CO)S(=O)(=O)c2ccc(-c3ccccc3)cc2O[C@@H]1CN(C)C(=O)Nc1ccccc1F | 3.2 | · | -4.5 | · | ·
CC(=O)NCCNc1nc2cc(-c3ccc(C)cc3)sc2c(=O)n1C | 2.0 | 4.7 | -5.8 | 53.5* | ·
CCN(CC)C(=O)c1cc2c(=O)c3cc(Cl)ccc3oc2nc1C | 0.3 | 21.6 | 8.9 | 45.2* | 48.3
COCC(=O)N1CC[C@H]2[C@H](CO)Nc3ccc(C#Cc4ccc(OC)cc4)cc3[C@H]21 | 22.9 | · | -7.5 | · | ·
CCN(CC)C(=O)C1=C(C)N(CCC2=CCCCC2)C(=O)C(CC(=O)NC2CCCC2)C1 (configuration not stated) | 0.1 | -4.6 | 8.5 | 1.7 | ·
CN1CCN(C(=O)C2CCC(C)(C(=O)O)C2(C)C)CC1 (configuration not stated) | -2.3 | -1.4 | 11.1 | · | -4.5
c1cn2cc(-c3ccc(CN4CCOCC4)cc3)ccc2n1 | 1.6 | -1.5 | 7.4 | 3.9 | ·
C=CC(COCc1ccccc1)N(C(=O)OC(C)(C)C)S(=O)(=O)c1ccccc1Br (configuration not stated) | -8.8 | 2.5 | 1.9 | -17.6 | -1.1
CCNC(=O)COC(=O)c1cc(S(=O)(=O)N2CCCCC2)ccc1C | 0.9 | -0.5 | 6.5 | 11.7 | 4.7
Cc1cccc(C(=O)Nc2ccc3c(c2)ncn3C)c1 | -0.4 | 22.3 | -1.6 | 2.1 | 125.5*
CCC(c1ccccc1)c1nc(-c2ccccn2)no1 (configuration not stated) | · | · | · | 47.1* | 25.1
CC(C)N=C1NN=C(c2cccs2)CS1 | 0.3 | 3.5 | -0.6 | · | 35.2
COc1ccc(-c2nnc(-c3cccnc3)o2)cc1 | · | 35.9* | · | 31.4 | ·
Cc1cccc(OCc2nc3ccccc3n2C)c1 | 2.3 | 12.4 | -16.6 | 64.2* | ·
O=C(NCc1ccc(S(=O)(=O)Nc2ccccc2Cl)s1)c1ccccc1 | -4.4 | 1.4 | -31.9* | · | ·
CCOc1ccc(-n2c(COc3ccc(C)cc3)nnc2SCC(N)=O)cc1 | · | 71.2* | · | -1.8 | ·
Cc1cc2ccccn2c1C(=O)c1ccc(Cl)cc1 | · | · | · | 4.7 | 22.5
Cc1ccc(/C=C(\C#N)C(=O)NCC2CCCO2)o1 (configuration not stated) | 0.2 | 78.3* | 13.8 | 13.4 | 10.0
S=C(Nc1ccc2c(c1)OCO2)Nc1ccc2c(c1)OCO2 | 5.2 | 5.2 | 17.3 | 50.6* | 31.4
Cn1nnc2cc(NC(=O)Nc3cccc(Cl)c3)ccc21 | -2.4 | 19.3 | 7.1 | ? | 93.3*
O=C1CCCCC1Nc1ccc(Cl)cc1 (configuration not stated) | -54.5 | -1.0 | -16.2 | · | -1.7
SMILES | AF4-AF9 inh | Wnt bcat act | Ecoli rRNA inh | esBAF inh | MITF act
O=C(CN1C(=O)C2CCCCC2C1=O)Nc1cc(C(F)(F)F)ccc1N1CCCC1 (configuration not stated) | 2.6 | 0.8 | 4.4 | -4.3 | 4.0
CNC(=O)c1nn(-c2ccc(Cl)cc2)ccc1=O | · | -0.1 | · | -11.7 | 1.8
Cc1c(Cl)cccc1NS(=O)(=O)c1cn(C)c(=O)n(C)c1=O | -3.9 | -1.5 | 2.1 | -9.2 | ·
CCOC(=O)C1CCCN(C(=S)Nc2ccc(Nc3ccccc3)cc2)C1 (configuration not stated) | 8.4 | 5.6 | -29.9* | ? | 9.3
Nc1c(C(=O)NCc2ccco2)nnn1Cc1ccccc1 | · | · | · | 8.3 | 4.5
Cc1cc(C)c(N=Cc2c(O)c3ccccc3oc2=O)c(C)c1 | 0.6 | -0.4 | 4.3 | 56.9* | 55.3
COc1ccc2c(=O)c(-c3ccc4c(c3)OCO4)coc2c1 | · | 39.8* | · | -40.9 | -4.7
COc1ccc(N=c2cc(-c3ccc(OC)cc3)oc3ccccc23)cc1 | · | 118.8* | · | · | 20.3
CC(C)c1ccc(OCc2nc(-c3ccccn3)no2)c(Br)c1 | · | 76.4* | · | 24.6 | 79.0
O=C(O)c1cccc(CN2C(=O)S/C(=C/c3cccc([N+](=O)[O-])c3)C2=O)c1 | -2.4 | -3.6 | 6.5 | · | -3.2
O=C(O)c1cccc(NC(=S)NC(=O)c2ccc3ccccc3c2)c1 | 0.1 | 15.8 | -11.5 | · | -37.5
CCS(=O)(=O)c1ccc2oc(Nc3ccccc3C)nc2c1 | · | · | · | 54.7* | ?
CC(=O)NCCc1nc2ccccc2n1CCOc1ccccc1 | -0.9 | -0.9 | -0.4 | · | 8.1
O=C(Nc1cccc(Cl)c1)N1C[C@H]2[C@@H](c3ccccc31)[C@H](CO)N2CC1CCCCC1 | 2.8 | · | -58.5* | 5.5 | ·
C[C@H]1CN([C@@H](C)CO)C(=O)Cc2cc(NC(=O)Nc3ccc4c(c3)OCO4)ccc2O[C@H]1CN(C)C(=O)Nc1ccc2c(c1)OCO2 | 1.5 | · | · | 0.7 | ·
O=C(C(=O)N1CCC(CNS(=O)(=O)c2ccc(F)cc2)CC1)c1cc2ccccc2o1 | 0.7 | -0.4 | -8.9 | · | ·
COc1ccc(C(CCN2CCN(c3ccccc3)CC2)c2c(O)cc(OC)cc2OC)cc1 (configuration not stated) | · | -3.3 | · | 2.5 | 7.6
COc1cc2ccc(-c3ccc4ccccc4n3)cc2cc1OC | -3.7 | 50.4* | -5.8 | · | ·
Cc1nc(SCc2nc3ccc(Cl)cc3[nH]2)c2oc3ccccc3c2n1 | -2.8 | 16.7 | -5.2 | 5.5 | -4.8
C(=C\c1ccc(C2[C@@H]3CN(Cc4cccnc4)C[C@H]2N3)cc1)/c1ccccc1 (some centres not stated) | 32.7* | · | -58.0 | · | ·
CCOc1ccc(-c2c(C(=O)N/N=C/c3ccc(C)cc3)nnn2-c2nonc2N)cc1 | -2.5 | 0.9 | 9.7 | 5.9 | ·
CCCCNC(=O)C1(C)CCCCN1C(=O)c1ccno1 (configuration not stated) | 2.0 | -0.1 | 6.3 | 0.4 | ·
CC(=O)Nc1ccc(NC(=O)Nc2cccc(Cl)c2)cc1 | -13.2 | 5.3 | 1.8 | 40.3 | 61.0
CC(C)N(C[C@@H]1N[C@H](CO)[C@@H]1c1ccccc1)C(=O)CN1CCOCC1 | -6.3 | · | 11.2 | · | ·
